The nature of assay [1]: qHTS Assay for Lipid Storage Modulators (AID 1519; calls by dose curve; for activity change, negative = inhibition: % is set by controls: 0 for no effect and ±100 for the full control effect). The note with it: Drosophila S3 cells, BODIPY lipid droplet/cell ratio, laser cytometry, cells loaded with oleic acid. An outline of the steps:
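Cells seeded at 5,000 per well were treated with compounds over a concentration series and loaded with oleic acid (400 uM, as added). Lipid droplet fluorescence (488 nm excitation, 500-530 nm channel) was read by laser-scanning cytometry and normalized to 20 uM Triacsin C.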
On the technique in general: In qHTS, concentration-response curves come from the screen itself.

In assay [2] the target is DNA repair nuclease/redox regulator APEX1 (Homo sapiens) (UniProt P27695). The assay is described as follows: qHTS Validation Assay for Inhibitors of the Human Apurinic/apyrimidinic Endonuclease 1 (APE1) (AID 1705; note: potency is the fitted concentration of half-maximal effect;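 for activity change, negative = inhibition: TAMRA fluorescence gain over two minutes as APE1 cuts a quenched THF abasic duplex; % is set by controls: 0 for no effect and ±100 for the full control effect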). The note with it: purified APE1 endonuclease activity, fluorescence, titration; series mostly up to 57.1 µM. The procedure, abridged: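 Read-out: TAMRA fluorescence (525 nm ex, 598 nm em) from cleavage of a quenched THF abasic-site duplex, 50 nM final; activity taken as intensity change between third and first of three reads 60 s apart.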

Assay [3] is described as follows: Counterscreen for APE1 Inhibitors: Fluorescent Dye Displacement Validation Assay (AID 1707).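 Note: plate controls were ThO with dsDNA and no compound for no effect and ThO without dsDNA for full effect.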 Conditions: fluorescent dye displacement from DNA; series mostly up to 57.1 µM. An outline of the steps: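 Reaction mixture of 250 nM Thiazole Orange and 50 nM double-stranded abasic-site DNA was dispensed, compounds were pin-transferred, and fluorescence was read at endpoint (480 nm ex, 540 nm em). Reduced fluorescence indicated dye displacement by DNA binding.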

Assay [4] addresses Endonuclease 4 (Escherichia coli (strain K12)) (UniProt P0A6C1). The assay can be described thus: Counterscreen for APE1 Inhibitors: qHTS Validation Assay for Inhibitors of Endonuclease IV (AID 1708). Note: % is set by controls: 0 for no effect and ±100 for the full control effect. Conditions: E. coli endonuclease IV, DNA cleavage fluorescence; series mostly up to 57.1 µM. The procedure, abridged:
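The reaction buffer contained 50 mM Tris-HCl pH 7.5, 50 mM NaCl, 2 mM MgCl2, 1 mM DTT and 0.01% Tween-20. Incision of a 50 nM fluorophore/quencher THF substrate by 2 nM enzyme was measured kinetically.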

The nature of assay [5]: qHTS for differential inhibitors of proliferation of Plasmodium falciparum line 7G8 (AID 1815).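 For activity change, negative = inhibition: plate controls were vehicle wells for no effect and reference inhibitor wells for full effect.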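 Note: parasite growth measured after three days of incubation.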 Note: potency is the fitted concentration of half-maximal effect. Conditions: Plasmodium falciparum 7G8 proliferation inhibition; series mostly up to 28.7 µM.
Assay [6] can be described thus: qHTS for differential inhibitors of proliferation of Plasmodium falciparum line GB4 (AID 1816).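 For activity change, negative = inhibition: 0% = vehicle DMSO and -100% = reference inhibitor.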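 Note: parasite growth measured after 72 h incubation.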 Note: potency is the fitted concentration of half-maximal effect. Conditions: Potency: Plasmodium falciparum GB4 proliferation inhibition; series mostly up to 28.7 µM.
Assay [7] can be described thus: qHTS for differential inhibitors of proliferation of Plasmodium falciparum line 3D7 (AID 1876). Note: potency is the fitted concentration of half-maximal effect. The note with it: P. falciparum 3D7 proliferation inhibition; series mostly up to 28.7 µM.
The nature of assay [8]: qHTS for differential inhibitors of proliferation of Plasmodium falciparum line D10 (AID 1877).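 For activity change, negative = inhibition: plate controls were vehicle wells for no effect and reference inhibitor wells for full effect.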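 Note: parasites grown with compound for 72 h before DNA staining.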 Note: potency is the fitted concentration of half-maximal effect. The note with it: series mostly up to 28.7 µM.
Assay [9] in a line: qHTS for differential inhibitors of proliferation of Plasmodium falciparum line Dd2 (AID 1882).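 For activity change, negative = inhibition: compound exposure of 72 h on infected erythrocytes; plate controls were DMSO vehicle for no effect and 0.29 µM artemisinin for full effect.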 Note: nearly all actives have a fitted effect of over 65% in size. Note: potency is the fitted concentration of half-maximal effect. The note with it: Potency: Plasmodium falciparum Dd2 proliferation inhibition; series mostly up to 28.7 µM. The procedure, abridged:
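RBC culture, 0.3% parasitemia / 2.5% Hct final; cpd added by pin tool in DMSO; 72 h, 37 C, 5% CO2; lysis buffer + SYBR Green I, o/n RT dark; FI 485/535; norm. to artemisinin 0.29 uM and DMSO.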

Assay [10] can be described thus: qHTS for differential inhibitors of proliferation of Plasmodium falciparum line W2 (AID 1883).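 For activity change, negative = inhibition: 0% = vehicle wells and -100% = control inhibitor wells.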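 Note: parasites grown with compound for 72 h before lysis and staining.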 Note: potency is the fitted concentration of half-maximal effect. Conditions: Potency: Plasmodium falciparum W2 proliferation inhibition; series mostly up to 28.7 µM.
A short description of assay [11]: qHTS for differential inhibitors of proliferation of Plasmodium falciparum line HB3 (AID 1886).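 For activity change, negative = inhibition: plate controls were vehicle for no effect and reference inhibitor for full effect.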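 Note: parasites grown with compound for 72 h before SYBR Green readout.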 Note: potency is the fitted concentration of half-maximal effect. The note with it: Potency: Plasmodium falciparum HB3 proliferation inhibition; series mostly up to 28.7 µM.
Assay [12] can be described thus: qHTS Assay for Modulators of Human Peripheral Myelin Protein 22 (PMP22) Expression/Activity (AID 1967; active = well fitted curve in the direction sought with a large enough effect in the signal ratio; the % refers to the signal ratio;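 note: 0% = untreated cells and 100% end not stated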). Conditions: Cell-based PMP22 reporter, dual-color luciferase ratio, mouse Pmp22 promoter in mouse Schwann cells; series mostly up to 115 µM. The procedure, abridged:
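Mouse MSC80 Schwann line, Pmp22 promoter–CBG68 reporter, EF-alpha–CBR internal control. 24h compound exposure, 37 °C/5% CO2, DMEM + 10% FBS. Readout: corrected green/red luminescence ratio, normalized to untreated cells; concentration-response curves fitted and classified.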

Assay [13] concerns the target Ferritin light chain (Equus caballus) (UniProt P02791). The assay is described as follows: qHTS Validation Assay for Identification of Novel General Anesthetics (AID 2323). Note: % is set by controls: 0 for no effect and ±100 for the full control effect. The note with it: horse apoferritin, anesthetic-site fluorescent probe displacement; series mostly up to 76.9 µM. The procedure, abridged:
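10 uM horse-spleen apoferritin + 1-AMA (50% saturated, PBS); cpd pin-transferred, 10 min RT. Ex 380/Em 535 nm endpoint. Activity normalized between free 1-AMA and 1-AMA/apoferritin; 4-parameter Hill fit of concentration-response.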

Assay [14] has as its target ATP-dependent DNA helicase Q1 (Homo sapiens) (UniProt P46063). The assay can be described thus: qHTS Validation Assay for Inhibitors of RecQ-Like Dna Helicase 1 (RECQ1) (AID 2353).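 Note: plate controls were DMSO vehicle for no effect and enzyme-free control for full effect.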 The note with it: recombinant RECQ1 helicase DNA unwinding assay; series mostly up to 25.6 µM. The procedure, abridged: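 RECQ1T1 50 nM; forked duplex (20 bp + 30-nt ss tails) 200 nM, ATP 2 mM final; pH 8.0, 2 mM MgCl2, 2.5 ug/ml poly(dI-dC); 15 min compound preincubation; discontinuous kinetic read over 2 h at RT.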

Assay [15] in a line: Cytometric Cell-Based qHTS for Inhibitors of the mTORC1 Signaling Pathway in MEF (Tsc2-/-, p53-/-) Cells (AID 2660).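 Note: percent of cells above a phospho-rpS6 to PI ratio cutoff in each well; plate controls were DMSO for no effect and rapamycin for full effect.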 The note with it: mTORC1 pathway cytometry; series mostly up to 38.3 µM. An outline of the steps:
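Tsc2-/-, p53-/- MEFs (empty vector) exposed to compound 24 h at 37 C, fixed, stained with Alexa-488 anti-phospho-rpS6 Ser235/236 and propidium iodide. Acumen laser scanning; phospho-S6/PI ratio thresholded against 7.5 nM rapamycin, reported as % positive cells.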

Assay [16] is described as follows: High Content Imaging Cell-Based qHTS for Inhibitors of the mTORC1 Signaling Pathway in MEF (Tsc2-/-, p53-/-) Cells (AID 2666).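 Note: percent of cells scored positive for phospho-rpS6 Ser235/236 immunostaining by imaging.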 The note with it: series mostly up to 38.3 µM. An outline of the steps: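 Tsc2-/-, p53-/- MEFs (empty-vector stable) grown in DMEM + 10% FBS were exposed to compounds for 24 hrs at 37 degree Celsius, fixed, and stained with Alexa-488 anti-phospho-rpS6 Ser235/236 plus Hoechst. Imaging gave the percentage of positive cells per well.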

In assay [17] the target is RecQ-like DNA helicase BLM (Homo sapiens) (UniProt P54132). The assay can be described thus: qHTS Validation Assay for Inhibitors of Bloom's syndrome helicase (BLM) (AID 2364).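 Note: plate controls were DMSO vehicle for no effect and enzyme-free control for full effect.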 Conditions: BLM helicase DNA unwinding, fluorescence, in vitro; series mostly up to 57.1 µM. An outline of the steps: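 Forked 20-bp duplex substrate (200 nM, TAMRA/BHQ-2) plus 2 mM ATP added after 15 min compound preincubation with 50 nM enzyme, pH 8.0, poly(dI-dC) 2.5 ug/ml. Strand separation followed by fluorescence (525/598 nm) over 2 h, normalized to enzyme-free and DMSO controls.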

Setting [18] is: measured here: cell count channel max response.
Where [19] appears, read: measured here: lipid channel max response.

This is an account of results in PubChem BioAssay (NCATS).

Where “and” joins values, the source holds several entries; their conditions need not be identical. Equal values may be shown once. Records with an inconclusive call do not appear. Calls of active or inactive are those of the source. Unless noted, calls come from the whole dose curve; as a rule, active = well fitted curve in the direction sought with a large enough effect; inconclusive = small, poorly fitted or top-dose-only effect, or another doubt; inactive = no such curve, though single readings can be large; an effect the other way counts as inactive or inconclusive.

ATP-dependent DNA helicase Q1 (Homo sapiens), sequence (P46063 whole entry, looked up): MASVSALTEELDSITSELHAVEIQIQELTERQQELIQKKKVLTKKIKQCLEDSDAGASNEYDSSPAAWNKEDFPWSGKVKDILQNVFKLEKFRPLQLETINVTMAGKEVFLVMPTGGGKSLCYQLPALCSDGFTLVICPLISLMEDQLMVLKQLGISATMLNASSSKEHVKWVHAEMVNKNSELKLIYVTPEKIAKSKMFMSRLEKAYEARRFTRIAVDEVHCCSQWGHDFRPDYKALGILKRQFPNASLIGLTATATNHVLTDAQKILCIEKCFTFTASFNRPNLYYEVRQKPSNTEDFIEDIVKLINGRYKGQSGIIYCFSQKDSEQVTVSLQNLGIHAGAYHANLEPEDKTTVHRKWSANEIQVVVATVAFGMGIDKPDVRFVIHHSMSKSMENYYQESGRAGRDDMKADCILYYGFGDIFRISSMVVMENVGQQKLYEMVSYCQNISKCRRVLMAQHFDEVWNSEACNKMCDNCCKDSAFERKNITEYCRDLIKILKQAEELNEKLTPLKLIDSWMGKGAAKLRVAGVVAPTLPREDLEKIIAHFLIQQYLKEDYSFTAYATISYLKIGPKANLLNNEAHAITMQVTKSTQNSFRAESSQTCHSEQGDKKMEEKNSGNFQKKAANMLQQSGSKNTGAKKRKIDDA
DNA repair nuclease/redox regulator APEX1 (Homo sapiens), sequence (P27695 whole entry, looked up): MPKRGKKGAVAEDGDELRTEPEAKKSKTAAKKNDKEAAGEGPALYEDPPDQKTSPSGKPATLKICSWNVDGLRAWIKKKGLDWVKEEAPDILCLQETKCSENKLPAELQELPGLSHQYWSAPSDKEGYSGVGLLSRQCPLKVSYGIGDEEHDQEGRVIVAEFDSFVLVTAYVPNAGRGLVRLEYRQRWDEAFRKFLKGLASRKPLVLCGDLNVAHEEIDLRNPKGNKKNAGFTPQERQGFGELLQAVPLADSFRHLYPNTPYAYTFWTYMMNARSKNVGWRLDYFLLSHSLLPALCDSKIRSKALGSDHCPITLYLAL
Ferritin light chain (Equus caballus), sequence (P02791 2-175 limits assumed): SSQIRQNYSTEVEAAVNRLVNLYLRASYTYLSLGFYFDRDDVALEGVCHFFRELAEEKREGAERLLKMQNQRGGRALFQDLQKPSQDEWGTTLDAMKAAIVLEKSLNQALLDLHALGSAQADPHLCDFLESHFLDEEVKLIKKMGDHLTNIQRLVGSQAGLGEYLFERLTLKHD
RecQ-like DNA helicase BLM (Homo sapiens), sequence (P54132 whole entry, looked up): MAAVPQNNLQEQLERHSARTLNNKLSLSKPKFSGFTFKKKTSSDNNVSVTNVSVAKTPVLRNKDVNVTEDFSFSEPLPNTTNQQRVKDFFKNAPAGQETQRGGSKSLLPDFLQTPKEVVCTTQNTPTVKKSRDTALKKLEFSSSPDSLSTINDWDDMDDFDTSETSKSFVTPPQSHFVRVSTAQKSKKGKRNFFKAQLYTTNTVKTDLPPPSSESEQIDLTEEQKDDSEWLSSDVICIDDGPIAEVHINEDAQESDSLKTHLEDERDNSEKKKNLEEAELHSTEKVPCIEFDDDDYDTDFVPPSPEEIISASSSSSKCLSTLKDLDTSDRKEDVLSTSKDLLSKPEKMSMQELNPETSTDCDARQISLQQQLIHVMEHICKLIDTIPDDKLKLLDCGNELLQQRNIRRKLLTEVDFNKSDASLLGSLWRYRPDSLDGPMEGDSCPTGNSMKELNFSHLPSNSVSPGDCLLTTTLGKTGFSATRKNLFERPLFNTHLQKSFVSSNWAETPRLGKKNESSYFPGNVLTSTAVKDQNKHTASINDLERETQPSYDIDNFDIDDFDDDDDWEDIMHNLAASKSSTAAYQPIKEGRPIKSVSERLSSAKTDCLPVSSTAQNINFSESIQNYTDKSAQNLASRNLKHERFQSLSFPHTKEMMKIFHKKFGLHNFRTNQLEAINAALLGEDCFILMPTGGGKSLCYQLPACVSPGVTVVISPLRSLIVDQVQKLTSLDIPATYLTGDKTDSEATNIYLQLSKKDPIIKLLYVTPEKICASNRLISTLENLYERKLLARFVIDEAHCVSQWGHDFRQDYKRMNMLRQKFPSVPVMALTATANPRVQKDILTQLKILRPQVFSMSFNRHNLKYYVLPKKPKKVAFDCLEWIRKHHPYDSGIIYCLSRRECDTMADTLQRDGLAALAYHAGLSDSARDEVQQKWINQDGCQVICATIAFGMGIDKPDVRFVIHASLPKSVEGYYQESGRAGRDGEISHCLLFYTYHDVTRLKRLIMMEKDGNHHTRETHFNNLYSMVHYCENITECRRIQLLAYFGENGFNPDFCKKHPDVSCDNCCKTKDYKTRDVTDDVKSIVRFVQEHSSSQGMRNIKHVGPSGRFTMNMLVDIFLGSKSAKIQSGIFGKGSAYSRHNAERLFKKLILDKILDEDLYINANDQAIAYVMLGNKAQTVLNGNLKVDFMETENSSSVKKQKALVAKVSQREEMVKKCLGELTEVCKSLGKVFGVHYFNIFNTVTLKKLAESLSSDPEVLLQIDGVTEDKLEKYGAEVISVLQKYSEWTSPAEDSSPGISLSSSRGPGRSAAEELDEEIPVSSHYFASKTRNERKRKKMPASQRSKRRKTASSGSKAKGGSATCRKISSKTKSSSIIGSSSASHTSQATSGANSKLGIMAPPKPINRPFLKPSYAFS

Regarding `O=C1C=CC(=O)C=C1`, in [1] (at 57.5 µM (top of the series)), the activity change, negative = inhibition was 0.0539% (inactive). For the same compound, the max response was -25.7% in assay [1] (setting [18]) and -24.4% in assay [1] (setting [19]). In addition, the Potency in assay [2] is 14.1 µM (active). Moreover, the Potency entry in [3], in [4], in assay [5], in assay [6], in assay [7] and in assay [8] was “inactive” throughout. For the same compound, the Potency result in assay [9], in assay [10], in assay [11], in [14], in assay [15] and in [16] was “inactive” each time. For the same compound, the result in [12] and in assay [13] was inactive.

Turning to `CN1[C@@H]2CC[C@H]1CC(OC1c3ccccc3CCc3ccccc31)C2` (stereo not given in full), in assay [1] (at 25.7 µM (top of the series)), the activity change, negative = inhibition was -3.36% (inactive). Besides, the max response was -5.63% in assay [1] (setting [18]) and -11.3% in [1] (setting [19]).

Regarding `CCCN(CCC)[C@@H]1CCc2cccc(O)c2C1`, in assay [1] (at 57.5 µM (top of the series)), the activity change, negative = inhibition was -3.59% (inactive) and 3.17% (inactive) and -3.25% (inactive). In addition, the max response in [1] (setting [18]) was 0.992% and 13.8% and 35%; in assay [1] (setting [19]), -2.21% and 19.9% and 27.7%. Besides, the Potency entry in assay [2], in assay [3], in [4], in assay [14], in assay [17] and in [15] was “inactive” each time. For the same compound, in [16], the Potency result is “inactive”. Moreover, the Potency in assay [5] is 3.55 µM (active); in assay [6] it was 3.16 µM (active); in assay [7] it was 10 µM (active); in assay [8], 10 µM (active); in assay [9], 8.91 µM (active); in [10] it was 2.51 µM (active). The Potency in assay [11] was 10 µM (active). In assay [13], the compound was called inactive.

Take `CCCN(CCC)C1CCc2cccc(O)c2C1` (stereo not given): the activity change, negative = inhibition in assay [1] (at 57.5 µM (top of the series)) was -0.917% (inactive). The values for the max response in [1] (setting [18]) and in assay [1] (setting [19]) were -31.4% and -33.3%, respectively. The Potency result in assay [2], in assay [3], in [4], in assay [5], in assay [6] and in assay [7] was “inactive” throughout. Besides, the Potency entry in [8], in assay [9], in assay [10], in assay [11], in assay [14] and in assay [15] was “inactive” throughout. In assay [16], the Potency result was “inactive”. For the same compound, the result in assay [12] and in assay [13] was inactive.

In the case of `C=CCN1C[C@@H](C)N([C@H](c2ccc(C(=O)N(CC)CC)cc2)c2cccc(OC)c2)C[C@@H]1C`, in assay [1] (at 57.5 µM (top of the series)), the activity change, negative = inhibition was 2.23% (inactive). Moreover, the max response in assay [1] (setting [18]) was -2.68%; in assay [1] (setting [19]), 0%. Besides, the Potency result in assay [2], in [3], in assay [4], in [14], in assay [15] and in assay [16] was “inactive” in each case. For the same compound, the Potency in assay [5] is 2.82 µM (active); in [6], 3.98 µM (active); in [7], 3.16 µM (active); in assay [8], 7.08 µM (active); in [9] it was 8.91 µM (active); in [10] it was 3.16 µM (active). Besides, in assay [11], the Potency is 4.47 µM (active).

With `NC(CCCCCP(=O)(O)O)C(=O)O` (stereo not given), in assay [1] (at 57.5 µM (top of the series)), the activity change, negative = inhibition is 0.489% (inactive). Further, the results for the max response in assay [1] (setting [18]) and in assay [1] (setting [19]) were -0.44% and -0.15%, respectively. In addition, the Potency result in assay [2], in assay [3], in assay [4], in assay [5], in assay [6] and in assay [7] was “inactive” throughout. Further, the Potency result in assay [8], in assay [9], in [10], in [11], in assay [14] and in [15] was “inactive” each time. Moreover, the Potency result in assay [16] was “inactive”. For the same compound, the outcome in assay [12] and in assay [13] was inactive.

On to `ClC1C(Cl)C(Cl)C(Cl)C(Cl)C1Cl` (stereo not given), for which the activity change, negative = inhibition in assay [1] (at 57.5 µM (top of the series)) is 9.37% (inactive). The max response in assay [1] (setting [18]) worked out at 11.2%; in assay [1] (setting [19]) it was 20.6%.

For the compound `CC(N)Cc1ccc(O)cc1` (stereo not given), the activity change, negative = inhibition in assay [1] (at 57.5 µM (top of the series)) is 1.02% (inactive). For the same compound, the max response was found to be 11.5% in [1] (setting [18]) and 13.9% in [1] (setting [19]).

With `CCC(=O)O[C@@](Cc1ccccc1)(c1ccccc1)[C@@H](C)CN(C)C`, in [1] (at 25.7 µM (top of the series)), the activity change, negative = inhibition is -2.5% (inactive). Moreover, the max response in assay [1] (setting [18]) is -5.05%; in assay [1] (setting [19]), -7.97%.
